Laboratory results published in PubChem BioAssay (NCATS).
Inconclusive results are not listed. Active and inactive are the calls of the source. Unless noted, calls come from the whole dose curve; as a rule, active = well fitted curve in the direction sought with a large enough effect; inconclusive = small, poorly fitted or top-dose-only effect, or another doubt; inactive = no such curve, though single readings can be large; an effect the other way counts as inactive or inconclusive.

What was measured:
[1] = biological target: Cytochrome P450 1A2 (Homo sapiens) (UniProt P05177); assay: p450-cyp1a2 (AID 410; calls by dose curve; note: potency is the fitted concentration of half-maximal effect)
Summary of the method: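 Luminescent readout of luciferin formed from Luciferin-ME by human CYP1A2; data normalized against complete inhibition by 57 uM furafylline. Enzyme 20nM, substrate 100uM at Km, 100mM KPO4 buffer, 60 min reaction at room temperature.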

[2] = biological target: Glucocorticoid receptor (Homo sapiens) (UniProt P04150); assay: GR-GFP Redistribution (AID 450;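 active = compounds whose dose series gives a full or clear partial fitted curve of increased nuclear translocation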; note: potency is the fitted concentration of half-maximal effect)
[3] = biological target: Glucocorticoid receptor (Homo sapiens) (UniProt P04150); assay: GR-EFC Redistribution (AID 451; calls by dose curve; note: potency is the fitted concentration of half-maximal effect); conditions: CHO-K1 GR-EFC translocation, beta-gal luminescence, 2 h
Summary of the method: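 CHO-K1 cells expressing nuclear EA and GR-ED fragments of b-gal; compounds titrated up to 46 uM final, 2 h at 37 C. GR nuclear translocation read as complemented b-gal luminescence after 1 h RT detection.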

[4] = biological target: Mitogen-activated protein kinase 10 (Mus musculus) (UniProt Q61831); assay: JNK3 AlphaScreen Assay (AID 530; active = well fitted curve in either direction with a large enough effect, not every such curve was filed as active;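 note: kinase came from lysate of stimulated human HepG2 cells; signal reports phosphorylation of biotinylated GST-cJun 1-79 at Ser73 with 10 µM ATP; series mostly up to about 57 µM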)
Summary of the method: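 Pre-activated (IL-1β/TNFα) JNK3 in HepG2 lysates phosphorylates biotin-GST-cJun(1-79), 10 uM ATP; anti-phospho-cJun(Ser73) AlphaScreen read at room temperature, pH 7.6 Tris buffer. Compounds pre-incubated 15 min as titrations.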

[5] = biological target: 3',5'-cyclic-AMP phosphodiesterase 4B (Homo sapiens) (UniProt Q07343); assay: qHTS Assay for Inhibitors of PDE-IV (AID 607; active = well fitted activation curve with a large enough effect in the main read-out, with a control signal flat, not every such curve was filed as active)
Summary of the method: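 The readout is membrane depolarisation from a cAMP-sensing CNG channel, detected with a potential dye at ex 535/em 590. Cells were HEK293-derived (endogenous PDE-IV) at 1000 cells/well, titrated up to 22.9 uM final.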

[6] = biological target: Cytochrome P450 2C9 (Homo sapiens) (UniProt P11712); assay: qHTS Assay for Inhibitors and Substrates of Cytochrome P450 2C9 (AID 883); note: nearly all actives have a fitted effect of over 60% in size; note: potency is the fitted concentration of half-maximal effect
Summary of the method: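 10nM CYP2C9 + 100uM Luciferin-H (=KM), 25mM KPO4; cpd 10 min 37C; NADPH regen, 60 min 37C; stop/detect with P450 Glo-Buffer 20 min; luminescence. Norm. to 57uM sulphaphenazole as full inhibition.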

[7] = biological target: Cytochrome P450 2C19 (Homo sapiens) (UniProt P33261); assay: qHTS Assay for Inhibitors and Substrates of Cytochrome P450 2C19 (AID 899); note: nearly all actives have a fitted effect of over 60% in size; note: potency is the fitted concentration of half-maximal effect
Summary of the method: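 Luminescent read-out of luciferin formed from Luciferin-H EGE (10uM, equal to KM). Enzyme 5nM in 50mM KPO4; compound added, 10 min at 37C, then NADPH regenerating system for 60 min at 37C. Full inhibition defined by 57uM ketoconazole.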

[8] = biological target: Cytochrome P450 3A4 (Homo sapiens) (UniProt P08684); assay: qHTS Assay for Inhibitors and Substrates of Cytochrome P450 3A4 (AID 884); note: potency is the fitted concentration of half-maximal effect; nearly all actives have a fitted effect of over 50% in size
Summary of the method: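 20 nM human CYP3A4 with 25 uM Luciferin-PPXE (at KM) in 200 mM KPO4, preincubated 10 min with compound; NADPH regeneration started a 60 min RT reaction. Luciferin detected by luminescence, normalized to 57 uM ketoconazole as full inhibition.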

[9] = biological target: Cytochrome P450 3A4 (Homo sapiens) (UniProt P08684); assay: qHTS Assay for Activators of Cytochrome P450 3A4 (AID 885); note: nearly all actives have a fitted effect of over 65% in size
Summary of the method: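 Steps: enzyme/substrate mix dispensed; compound added, 10 min RT; NADPH regeneration solution added, 60 min RT; luciferin detection buffer stops reaction; 20 min later luminescence measured.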

[10] = biological target: DNA dC->dU-editing enzyme APOBEC-3G (Homo sapiens) (UniProt Q9HC16); assay: qHTS for inhibitors of Vif-A3G interactions: Validation (AID 588379)
Summary of the method: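 HeLa cells stably expressing Vif and A3G-eYFP, 700 cells/well, incubated overnight at 37 deg C, then exposed to compound overnight at 37 deg C. Inhibition of Vif-mediated degradation read as increased yellow fluorescence (Ex 488/Em 500-530) by laser-scanning cytometry.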

[11] = biological target: Cytochrome P450 2D6 (Homo sapiens) (UniProt P10635); assay: qHTS Assay for Inhibitors and Substrates of Cytochrome P450 2D6 (AID 891);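 note: luciferin methyl ether substrate demethylated by CYP2D6 with NADPH regeneration; nearly all actives have a fitted effect of over 60% in size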
Summary of the method: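 Human CYP2D6 (5 nM) with 30 uM Luciferin-ME EGE (at Km) in 100 mM KPO4, compound preincubated 10 min, then NADPH regeneration system for 60 min at room temperature. Luciferin read by luminescence; normalized to 1.43 uM quinidine.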

Measured: Potency

Chain of Glucocorticoid receptor (Homo sapiens) (P04150 whole entry, looked up, the tested form may be a part): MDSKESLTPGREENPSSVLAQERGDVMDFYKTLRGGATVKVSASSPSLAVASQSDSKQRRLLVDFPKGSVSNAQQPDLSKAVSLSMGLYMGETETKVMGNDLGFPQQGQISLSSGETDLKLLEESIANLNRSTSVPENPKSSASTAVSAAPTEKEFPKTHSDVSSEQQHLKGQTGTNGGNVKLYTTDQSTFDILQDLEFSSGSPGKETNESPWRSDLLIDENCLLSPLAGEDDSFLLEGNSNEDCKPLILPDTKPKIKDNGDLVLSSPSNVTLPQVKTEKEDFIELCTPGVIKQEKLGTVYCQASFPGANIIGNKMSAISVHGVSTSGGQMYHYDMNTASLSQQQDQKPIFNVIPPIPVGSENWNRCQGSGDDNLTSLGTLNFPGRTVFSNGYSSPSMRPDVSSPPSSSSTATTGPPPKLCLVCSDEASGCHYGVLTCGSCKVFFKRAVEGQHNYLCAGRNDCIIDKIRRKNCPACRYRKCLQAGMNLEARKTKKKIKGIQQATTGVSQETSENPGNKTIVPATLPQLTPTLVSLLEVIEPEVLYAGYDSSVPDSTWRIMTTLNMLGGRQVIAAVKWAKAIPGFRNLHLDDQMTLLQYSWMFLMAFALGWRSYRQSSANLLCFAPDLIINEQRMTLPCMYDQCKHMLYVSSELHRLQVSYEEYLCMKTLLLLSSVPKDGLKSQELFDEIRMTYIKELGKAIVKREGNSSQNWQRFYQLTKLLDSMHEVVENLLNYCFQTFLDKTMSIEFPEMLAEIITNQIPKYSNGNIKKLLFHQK
Chain of Cytochrome P450 2D6 (Homo sapiens) (P10635 whole entry, looked up): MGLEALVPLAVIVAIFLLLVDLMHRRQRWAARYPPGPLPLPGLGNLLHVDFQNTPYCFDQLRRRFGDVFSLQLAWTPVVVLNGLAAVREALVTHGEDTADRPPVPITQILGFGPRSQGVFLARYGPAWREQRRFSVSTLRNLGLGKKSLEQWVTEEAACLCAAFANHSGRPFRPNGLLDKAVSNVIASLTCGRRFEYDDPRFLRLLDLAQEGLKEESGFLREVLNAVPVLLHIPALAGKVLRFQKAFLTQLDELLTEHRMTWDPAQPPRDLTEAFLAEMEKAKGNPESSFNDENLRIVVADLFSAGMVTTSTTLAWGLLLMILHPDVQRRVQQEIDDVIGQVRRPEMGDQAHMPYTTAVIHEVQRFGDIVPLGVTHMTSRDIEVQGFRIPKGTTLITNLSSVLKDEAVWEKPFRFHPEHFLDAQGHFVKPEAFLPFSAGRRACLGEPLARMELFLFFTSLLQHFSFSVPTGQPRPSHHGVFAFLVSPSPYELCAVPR
Chain of Cytochrome P450 2C9 (Homo sapiens) (P11712 whole entry, looked up): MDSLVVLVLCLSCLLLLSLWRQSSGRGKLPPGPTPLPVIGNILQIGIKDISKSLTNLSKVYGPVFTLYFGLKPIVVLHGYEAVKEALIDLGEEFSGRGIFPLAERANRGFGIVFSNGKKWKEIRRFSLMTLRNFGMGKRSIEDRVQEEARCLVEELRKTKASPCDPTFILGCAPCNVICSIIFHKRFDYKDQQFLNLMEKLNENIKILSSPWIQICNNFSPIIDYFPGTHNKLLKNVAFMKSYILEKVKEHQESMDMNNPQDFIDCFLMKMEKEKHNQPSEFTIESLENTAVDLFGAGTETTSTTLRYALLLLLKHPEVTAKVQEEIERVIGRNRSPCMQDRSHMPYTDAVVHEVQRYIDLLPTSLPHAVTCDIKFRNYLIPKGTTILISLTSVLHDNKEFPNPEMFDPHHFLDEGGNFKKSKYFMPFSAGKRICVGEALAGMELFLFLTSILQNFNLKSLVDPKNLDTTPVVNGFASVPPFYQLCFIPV
Chain of Cytochrome P450 3A4 (Homo sapiens) (P08684 whole entry, looked up): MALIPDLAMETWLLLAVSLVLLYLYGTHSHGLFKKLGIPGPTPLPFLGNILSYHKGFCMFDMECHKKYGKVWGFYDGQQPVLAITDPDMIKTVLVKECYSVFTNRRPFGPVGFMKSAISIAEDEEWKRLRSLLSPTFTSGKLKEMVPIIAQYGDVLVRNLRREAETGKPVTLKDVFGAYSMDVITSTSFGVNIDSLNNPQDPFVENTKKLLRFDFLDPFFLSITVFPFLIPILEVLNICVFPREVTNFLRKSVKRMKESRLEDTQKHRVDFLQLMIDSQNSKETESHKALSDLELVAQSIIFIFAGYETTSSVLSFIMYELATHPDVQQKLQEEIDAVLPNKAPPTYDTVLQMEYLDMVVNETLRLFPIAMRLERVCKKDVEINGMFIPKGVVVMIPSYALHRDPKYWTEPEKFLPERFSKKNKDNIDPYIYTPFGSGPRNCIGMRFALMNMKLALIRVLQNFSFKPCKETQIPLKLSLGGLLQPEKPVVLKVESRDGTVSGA
Chain of Cytochrome P450 2C19 (Homo sapiens) (P33261 whole entry, looked up): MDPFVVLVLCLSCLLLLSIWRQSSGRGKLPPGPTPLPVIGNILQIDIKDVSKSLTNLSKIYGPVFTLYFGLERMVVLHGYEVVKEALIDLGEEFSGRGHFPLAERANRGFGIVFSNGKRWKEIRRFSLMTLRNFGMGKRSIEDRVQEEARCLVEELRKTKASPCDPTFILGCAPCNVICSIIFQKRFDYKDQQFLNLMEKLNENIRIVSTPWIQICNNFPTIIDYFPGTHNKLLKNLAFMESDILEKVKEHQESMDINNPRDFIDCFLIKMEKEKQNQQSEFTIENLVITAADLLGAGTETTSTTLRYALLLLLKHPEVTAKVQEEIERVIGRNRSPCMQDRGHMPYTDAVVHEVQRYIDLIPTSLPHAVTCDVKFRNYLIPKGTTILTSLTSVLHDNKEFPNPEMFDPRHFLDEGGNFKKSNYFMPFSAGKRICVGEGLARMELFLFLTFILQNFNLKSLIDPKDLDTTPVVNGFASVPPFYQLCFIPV
Chain of Cytochrome P450 1A2 (Homo sapiens) (P05177 whole entry, looked up): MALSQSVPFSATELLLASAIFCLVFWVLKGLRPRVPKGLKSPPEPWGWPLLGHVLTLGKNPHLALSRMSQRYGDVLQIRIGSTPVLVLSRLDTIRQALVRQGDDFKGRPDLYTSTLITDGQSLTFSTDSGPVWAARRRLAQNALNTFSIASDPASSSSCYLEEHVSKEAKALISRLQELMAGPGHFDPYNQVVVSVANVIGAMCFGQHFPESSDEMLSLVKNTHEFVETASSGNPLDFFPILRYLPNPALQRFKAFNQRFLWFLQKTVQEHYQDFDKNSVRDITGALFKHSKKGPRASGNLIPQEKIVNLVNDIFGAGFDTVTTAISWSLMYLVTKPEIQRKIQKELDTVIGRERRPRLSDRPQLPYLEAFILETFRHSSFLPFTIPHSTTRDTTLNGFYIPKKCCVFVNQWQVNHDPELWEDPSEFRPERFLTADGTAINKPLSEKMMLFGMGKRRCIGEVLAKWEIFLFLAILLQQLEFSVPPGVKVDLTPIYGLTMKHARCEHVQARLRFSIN
Chain of DNA dC->dU-editing enzyme APOBEC-3G (Homo sapiens) (Q9HC16 whole entry, looked up): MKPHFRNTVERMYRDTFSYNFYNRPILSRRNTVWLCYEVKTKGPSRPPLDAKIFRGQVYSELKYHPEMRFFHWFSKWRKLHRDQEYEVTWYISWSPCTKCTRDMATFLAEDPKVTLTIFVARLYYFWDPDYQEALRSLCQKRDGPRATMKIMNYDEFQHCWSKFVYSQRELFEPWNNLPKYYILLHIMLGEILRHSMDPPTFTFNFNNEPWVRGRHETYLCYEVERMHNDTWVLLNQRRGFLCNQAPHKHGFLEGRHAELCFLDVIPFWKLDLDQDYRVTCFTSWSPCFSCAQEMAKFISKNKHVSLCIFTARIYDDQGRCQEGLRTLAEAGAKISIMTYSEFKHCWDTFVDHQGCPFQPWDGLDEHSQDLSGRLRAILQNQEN
Chain of 3',5'-cyclic-AMP phosphodiesterase 4B (Homo sapiens) (Q07343 whole entry, looked up): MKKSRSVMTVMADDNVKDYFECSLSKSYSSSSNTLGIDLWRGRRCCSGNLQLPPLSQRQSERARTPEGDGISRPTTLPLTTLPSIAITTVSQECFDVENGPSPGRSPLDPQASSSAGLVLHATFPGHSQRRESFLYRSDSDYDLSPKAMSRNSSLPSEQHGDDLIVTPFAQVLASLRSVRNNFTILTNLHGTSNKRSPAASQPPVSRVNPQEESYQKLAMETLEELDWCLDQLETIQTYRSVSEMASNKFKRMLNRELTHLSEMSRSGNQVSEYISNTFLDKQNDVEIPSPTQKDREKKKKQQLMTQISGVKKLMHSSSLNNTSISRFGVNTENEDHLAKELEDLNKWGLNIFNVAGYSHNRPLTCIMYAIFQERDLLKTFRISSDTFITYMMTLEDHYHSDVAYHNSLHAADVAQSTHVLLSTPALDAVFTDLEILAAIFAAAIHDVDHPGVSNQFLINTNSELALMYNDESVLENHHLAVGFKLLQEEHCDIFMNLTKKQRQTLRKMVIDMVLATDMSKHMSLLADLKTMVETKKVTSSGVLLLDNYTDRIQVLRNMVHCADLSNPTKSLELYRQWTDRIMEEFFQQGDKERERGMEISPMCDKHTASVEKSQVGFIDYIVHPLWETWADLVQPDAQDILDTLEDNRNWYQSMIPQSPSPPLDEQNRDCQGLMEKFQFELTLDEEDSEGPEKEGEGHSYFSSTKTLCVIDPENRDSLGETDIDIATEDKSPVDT

O[C@@H]1CC[C@H]2Cc3ccccc3N=C21
active: [1] 15.8 µM
inactive: [2] > 46 µM | [3] > 46 µM | [4] | [5] | [6] | [7]

COc1cccc(-c2oc3ccccc3c(=O)c2O)c1
inactive: [2] > 46 µM | [3] > 46 µM | [9] | [10]
active: [1] 0.2 µM | [6] 12.6 µM | [8] 12.6 µM | [7] 6.31 µM

C=C1CC[C@@H](O)C/C1=C/C=C1\CCC[C@]2(C)[C@@H]1CC[C@H]2[C@@H](C)/C=C\[C@@H](C)C(C)C
inactive: [1] | [2] > 46 µM | [3] > 46 µM | [4] | [11]
active: [7] 20 µM

COc1ccc(-c2coc3cc(O[C@@H]4O[C@@H](CO)[C@@H](O)[C@@H](O)[C@H]4O)cc(O)c3c2=O)cc1
inactive: [1] | [2] > 46 µM | [3] > 46 µM | [4] | [6] | [11] | [7]

C=C1CC[C@@H]2O[C@]2(C)CC[C@@H]2[C@H]1CC2(C)C
inactive: [2] > 46 µM | [3] > 46 µM | [4] | [11]
active: [1] 15.8 µM | [6] 25.1 µM

O=c1c(O)c(-c2cccc(O)c2)oc2ccccc12
inactive: [2] > 46 µM | [3] > 46 µM | [9] | [10]
active: [1] 0.501 µM | [6] 15.8 µM | [8] 15.8 µM | [7] 25.1 µM

C=C1CC[C@@H](O)C/C1=C/C=C1\CCC[C@]2(C)[C@@H]1CC[C@H]2[C@@H](C)CCCC(C)C
inactive: [1] | [2] > 46 µM | [3] > 46 µM | [4] | [5] | [6] | [11] | [7]
